Measured values from PubChem BioAssay AID493011 (Sanford-Burnham Center for Chemical Genomics, 2011).
Among all 330,000 compounds or so, about 1,400 (0.42%) were called active.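 How the source made its calls: active means at least 40% inhibition at 20 µM here, with at most 30% in a related deaminase screen; inactive means the rest.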 The list comes from a sample in which actives are over-represented; it also holds similar structures and randomly drawn compounds.

target: DNA dC->dU-editing enzyme APOBEC-3A (Homo sapiens) (UniProt P31941); experiment: blockers of A3A cytidine deamination on DNA – biochemical, FAM/TAMRA oligo cleavage fluorescence, selectivity assay for APOBEC3G inhibitor project, primary screen (AID 493011); settings: recombinant A3A, FAM/TAMRA ssDNA deamination fluorescence; at 20 µM; active compounds read high;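 further: plate controls were A3A with DMSO for no effect and wells lacking A3A enzyme for full effect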
Sequence (P31941 whole entry, looked up): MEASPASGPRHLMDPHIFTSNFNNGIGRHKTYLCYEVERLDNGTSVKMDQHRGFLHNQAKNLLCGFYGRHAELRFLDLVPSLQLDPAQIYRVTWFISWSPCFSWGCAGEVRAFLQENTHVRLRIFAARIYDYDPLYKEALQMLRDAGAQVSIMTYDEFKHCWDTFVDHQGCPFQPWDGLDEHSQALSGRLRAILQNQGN

inhibition, inactive:
CC(C)CNC(=O)C(=O)NCc1ccccc1 6.28%, CC(/C=C/c1ccco1)=N/NC(=O)C1COc2ccccc2O1 (stereo not given) -6.53%, CCCn1c(SCC(=O)N2CCc3ccccc32)nnc1-c1ccncc1 -1.68%, CC(=O)c1ccc(NC(=S)N(Cc2ccccc2)C(C)C2CC2)cc1 (stereo not given) 0.493%, C[N+](C)(C)CCOP(=O)([O-])OC[C@H](O)CO -3.05%, O=C(N/N=C\c1cc(Br)c(Br)o1)C1COc2ccccc2O1 (stereo not given) 13.8%, CCS(=O)(=O)c1ccc2c(c1)N(S(=O)(=O)c1ccccc1)CC(C(=O)O)O2 (stereo not given) 1.33%, COc1ccc(C2C3=C(CCCC3=O)N(CC(=O)O)C3=C2C(=O)CCC3)cc1 -0.629%, C/C(=N\NC(=O)C1(C)CC1(Br)Br)c1ccc(C)cc1C (stereo not given) 3.9%, COc1cc(C(=O)OCC(=O)NC(C)CCc2ccccc2)cc(OC)c1OC (stereo not given) -4.8%, CCCc1nnc(SCC(=O)N2C(C)CCCC2C)n1CC (stereo not given) 0.831%, CN(c1ccccc1)S(=O)(=O)c1cc(C(=O)Nc2nc3ccccc3[nH]2)ccc1Cl 2.16%, CN(CCOc1ccc(Br)cc1)CC(=O)Nc1cccc(S(=O)(=O)NC2=NCCC2)c1 -4.16%, COc1ccc(Cc2cc(-c3ccc(F)cc3)n[nH]c2=O)cc1 -4.85%, CCN(CC(=O)Nc1cc(Cl)ccc1C)C(=O)Cn1c(=O)cnc2ccccc21 10.7%, CC(CC(=O)C1C(C)C=CCC1(C)C)NNC(N)=O (stereo not given) 0.901%, CC(=O)c1ccc(N=C2SCCCN2C(=O)C2CCCCC2)cc1 4.36%, COc1cc(NC(=S)N2CCCC(C)C2)c(OC)cc1Cl (stereo not given) -2.12%, CC(Oc1ccc(F)cc1)C(=O)N1CCN(c2ncccn2)CC1 (stereo not given) 3.53%, Cc1cccc(CCNS(=O)(=O)c2ccc(S(=O)(=O)NC3CCCC3)cc2)c1 -4.37%, CC(C)Cc1ccc(C(C)C(=N)N)cc1 (stereo not given) 2.27%, COc1ccc(NC(=O)C(NC(C)=O)C(=O)NCc2ccccc2Cl)cc1 (stereo not given) -1.84%, COc1ccc(C(=O)NNc2cc(C)nc(NNC(=O)c3ccc(OC)cc3)n2)cc1 1.15%, COCCN1C(=O)c2oc3c(C)cc(C)cc3c(=O)c2C1c1cccc(O)c1 (stereo not given) -3.14%, Cc1ccc(NC(=O)COc2ccc(/C=C3/NC(=O)NC3=O)cc2)cc1 -0.201%, CC(CNC(=O)c1ccc(Br)o1)NC(=O)c1ccc(Br)o1 (stereo not given) 2.21%, COc1ccccc1N(C)S(=O)(=O)c1ccc(Cl)c(C(=O)N2CCC(C(N)=O)CC2)c1 1.46%, COc1ccccc1CNC(=O)c1ccc(CS(=O)(=O)c2ccccc2)o1 3.87%, CSc1ccc(/C=C2\NC(=O)NC2=O)cc1 -4.33%, O=c1c2ccccc2c(-c2ccccc2)nn1-c1ccccn1 0.978%, O=C(NC(CC(=O)N1CCN(c2ccccc2)CC1)c1ccccc1)c1ccccc1Cl (stereo not given) -2.76%, CC(=O)NNc1cc(=O)c2c(=O)n(C)c(=O)n(C)c2[nH]1 2.94%, O=C(CN1C(=O)c2cccc3cccc(c23)C1=O)N1CCCCC1 -1.16%, CSc1ccccc1NC(=O)c1cnc2sc(C)cn2c1=O 0.854%, CC1C(c2ccccc2)=[N+]([O-])C2(CCCC2)N1O (stereo not given) 3.6%

inhibition, active:
O=C(N/N=C\c1cccnc1)c1cc(-c2ccccc2)nc2c(Cl)cccc12 43.3%, CC(/C=C/c1ccccc1)=N\NC(=O)C1CC1(C)c1ccccc1 (stereo not given) 59.5%, CC1=NN(C(=O)CCc2ccccc2O)C(O)(C(F)(F)F)C1 (stereo not given) 54.8%, C[N+](C)(CCCCCC[N+](C)(C)CCCN1C(=O)c2cccc3cccc(c23)C1=O)CCCN1C(=O)c2cccc3cccc(c23)C1=O 46%, COc1cc(/C=N\Nc2ccc([N+](=O)[O-])cn2)ccc1OCC(=O)O 71.8%, CSc1nnc(SCc2nc3sc(C(=O)O)c(C)c3c(=O)[nH]2)s1 65.8%, CCOC(=O)c1ccc(NC(=O)CSc2ncccn2)cc1 66.1%, Cc1ccc(CCCOC(=O)C[N+]2(C)CCCCC2)cc1 75.2%, COc1ccccc1CCNC(=O)C1CCN(C(=O)/C=C/c2ccccc2)CC1 40.4%, CC(C)CCOc1ccc(C(=O)C[N+]2(C)CCOCC2)cc1 83.1%
